Residual activity data for 1 molecule are collected here from ChEMBL document CHEMBL2218924, “A broad activity screen in support of a chemogenomic map for kinase signalling research and drug discovery” (Biochem J, 2013).

For assay [1], the target named is T1, Serine/threonine-protein kinase TBK1 (Homo sapiens) (UniProt Q9UHD2).
T1 sequence (whole entry): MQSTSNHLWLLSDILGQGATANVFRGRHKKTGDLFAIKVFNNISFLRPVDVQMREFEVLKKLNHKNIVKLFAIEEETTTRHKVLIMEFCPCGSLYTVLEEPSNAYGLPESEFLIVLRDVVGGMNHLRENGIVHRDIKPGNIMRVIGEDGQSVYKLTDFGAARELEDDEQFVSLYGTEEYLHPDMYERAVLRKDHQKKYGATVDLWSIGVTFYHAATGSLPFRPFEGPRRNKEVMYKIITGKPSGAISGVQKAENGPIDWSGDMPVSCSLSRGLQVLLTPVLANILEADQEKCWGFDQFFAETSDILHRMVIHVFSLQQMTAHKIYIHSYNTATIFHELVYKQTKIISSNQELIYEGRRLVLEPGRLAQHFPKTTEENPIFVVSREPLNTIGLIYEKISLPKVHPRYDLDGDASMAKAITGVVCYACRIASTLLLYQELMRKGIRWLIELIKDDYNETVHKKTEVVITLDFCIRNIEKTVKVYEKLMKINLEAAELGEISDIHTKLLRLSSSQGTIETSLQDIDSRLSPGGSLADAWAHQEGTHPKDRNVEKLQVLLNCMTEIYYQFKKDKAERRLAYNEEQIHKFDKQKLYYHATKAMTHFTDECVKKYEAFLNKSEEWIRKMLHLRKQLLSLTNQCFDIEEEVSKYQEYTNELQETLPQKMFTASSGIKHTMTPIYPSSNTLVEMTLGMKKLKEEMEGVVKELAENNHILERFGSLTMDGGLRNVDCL
The settings on record: at 10 µM.

Assay [2] addresses T2, TGF-beta receptor type-1 (Homo sapiens) (UniProt P36897).
T2 sequence (whole entry): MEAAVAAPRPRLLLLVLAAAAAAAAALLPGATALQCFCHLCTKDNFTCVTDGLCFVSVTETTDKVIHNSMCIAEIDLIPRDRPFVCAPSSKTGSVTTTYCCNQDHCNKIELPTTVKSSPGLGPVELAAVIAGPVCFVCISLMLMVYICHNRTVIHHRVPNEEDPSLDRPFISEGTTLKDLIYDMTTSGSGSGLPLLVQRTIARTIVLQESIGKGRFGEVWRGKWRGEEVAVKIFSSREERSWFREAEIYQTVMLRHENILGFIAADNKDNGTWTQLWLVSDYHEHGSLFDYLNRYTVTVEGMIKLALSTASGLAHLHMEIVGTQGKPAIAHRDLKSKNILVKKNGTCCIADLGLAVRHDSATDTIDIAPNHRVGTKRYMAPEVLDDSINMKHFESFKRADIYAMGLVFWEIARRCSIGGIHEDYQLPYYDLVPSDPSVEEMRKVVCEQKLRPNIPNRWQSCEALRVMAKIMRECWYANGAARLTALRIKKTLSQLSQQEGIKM
Conditions: at 1 µM.

For assay [3], the target named is T2, TGF-beta receptor type-1 (Homo sapiens). The settings on record: at 10 µM.
For assay [4], the target named is Insulin-like growth factor 1 receptor (Homo sapiens) (UniProt P08069). Conditions: at 1 µM.
Chain of Insulin-like growth factor 1 receptor (Homo sapiens) (P08069 31-736 limits assumed): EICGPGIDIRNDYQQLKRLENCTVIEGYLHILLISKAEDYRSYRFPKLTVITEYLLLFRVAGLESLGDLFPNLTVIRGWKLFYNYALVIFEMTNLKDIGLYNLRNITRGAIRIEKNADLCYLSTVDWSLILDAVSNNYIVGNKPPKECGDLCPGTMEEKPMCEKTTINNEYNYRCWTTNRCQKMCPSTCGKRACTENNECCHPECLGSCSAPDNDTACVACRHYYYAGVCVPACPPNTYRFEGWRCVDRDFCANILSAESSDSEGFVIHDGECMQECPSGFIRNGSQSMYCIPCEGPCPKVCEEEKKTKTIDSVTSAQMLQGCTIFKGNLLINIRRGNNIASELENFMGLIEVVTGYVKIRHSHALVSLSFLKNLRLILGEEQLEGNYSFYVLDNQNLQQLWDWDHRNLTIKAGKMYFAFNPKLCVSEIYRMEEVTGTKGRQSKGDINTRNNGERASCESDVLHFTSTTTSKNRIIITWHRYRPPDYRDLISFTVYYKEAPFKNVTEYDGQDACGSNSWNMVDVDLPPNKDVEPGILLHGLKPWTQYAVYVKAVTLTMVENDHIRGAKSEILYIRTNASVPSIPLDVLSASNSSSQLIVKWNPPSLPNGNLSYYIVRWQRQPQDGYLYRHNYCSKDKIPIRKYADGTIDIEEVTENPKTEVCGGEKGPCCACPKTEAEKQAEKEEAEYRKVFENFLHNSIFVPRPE
Chain of Insulin-like growth factor 1 receptor (Homo sapiens) (P08069 741-1367 limits assumed): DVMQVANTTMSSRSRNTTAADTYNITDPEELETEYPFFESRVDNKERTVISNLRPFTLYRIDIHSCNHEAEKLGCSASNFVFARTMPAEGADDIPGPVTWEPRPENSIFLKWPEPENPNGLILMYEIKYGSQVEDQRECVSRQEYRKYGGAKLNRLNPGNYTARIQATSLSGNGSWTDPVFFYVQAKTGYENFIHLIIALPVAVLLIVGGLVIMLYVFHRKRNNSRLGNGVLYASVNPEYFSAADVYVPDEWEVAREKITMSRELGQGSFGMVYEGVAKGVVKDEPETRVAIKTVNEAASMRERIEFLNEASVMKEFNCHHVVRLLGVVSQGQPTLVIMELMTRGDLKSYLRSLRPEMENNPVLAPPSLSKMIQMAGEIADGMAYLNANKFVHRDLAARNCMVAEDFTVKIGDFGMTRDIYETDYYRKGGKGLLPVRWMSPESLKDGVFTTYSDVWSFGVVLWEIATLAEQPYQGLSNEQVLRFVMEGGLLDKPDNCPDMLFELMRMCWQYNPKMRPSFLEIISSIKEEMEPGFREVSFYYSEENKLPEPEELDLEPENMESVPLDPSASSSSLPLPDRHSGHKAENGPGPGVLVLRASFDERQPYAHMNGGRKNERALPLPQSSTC
For assay [5] the target is unchanged. Conditions: at 10 µM.
The target of assay [6] is T3, Inhibitor of nuclear factor kappa-B kinase subunit alpha (Homo sapiens) (UniProt O15111).
T3 sequence (whole entry): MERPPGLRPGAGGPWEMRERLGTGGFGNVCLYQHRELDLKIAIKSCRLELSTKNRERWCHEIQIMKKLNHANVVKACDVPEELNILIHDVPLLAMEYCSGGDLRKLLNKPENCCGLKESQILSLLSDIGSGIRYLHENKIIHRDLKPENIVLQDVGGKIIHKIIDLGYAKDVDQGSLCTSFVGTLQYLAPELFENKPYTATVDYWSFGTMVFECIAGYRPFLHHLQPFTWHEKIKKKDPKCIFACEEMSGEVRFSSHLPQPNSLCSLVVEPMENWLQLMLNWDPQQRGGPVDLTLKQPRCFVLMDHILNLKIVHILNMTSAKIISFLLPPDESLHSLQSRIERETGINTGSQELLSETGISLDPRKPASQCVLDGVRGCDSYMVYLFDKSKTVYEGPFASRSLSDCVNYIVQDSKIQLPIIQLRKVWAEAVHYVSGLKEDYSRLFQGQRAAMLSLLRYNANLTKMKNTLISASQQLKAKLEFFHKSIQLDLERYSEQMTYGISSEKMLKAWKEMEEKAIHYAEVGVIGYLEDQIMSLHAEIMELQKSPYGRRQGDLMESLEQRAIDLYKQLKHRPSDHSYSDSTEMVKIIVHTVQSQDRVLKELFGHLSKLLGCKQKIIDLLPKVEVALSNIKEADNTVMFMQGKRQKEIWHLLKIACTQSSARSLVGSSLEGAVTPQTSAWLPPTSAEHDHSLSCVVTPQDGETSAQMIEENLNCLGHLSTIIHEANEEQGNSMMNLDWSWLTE
Conditions: at 1 µM.

Assay [7] addresses T3, Inhibitor of nuclear factor kappa-B kinase subunit alpha (Homo sapiens). The settings on record: at 10 µM.
Assay [8] has as its target T4, Inhibitor of nuclear factor kappa-B kinase subunit beta (Homo sapiens) (UniProt O14920).
T4 sequence (whole entry): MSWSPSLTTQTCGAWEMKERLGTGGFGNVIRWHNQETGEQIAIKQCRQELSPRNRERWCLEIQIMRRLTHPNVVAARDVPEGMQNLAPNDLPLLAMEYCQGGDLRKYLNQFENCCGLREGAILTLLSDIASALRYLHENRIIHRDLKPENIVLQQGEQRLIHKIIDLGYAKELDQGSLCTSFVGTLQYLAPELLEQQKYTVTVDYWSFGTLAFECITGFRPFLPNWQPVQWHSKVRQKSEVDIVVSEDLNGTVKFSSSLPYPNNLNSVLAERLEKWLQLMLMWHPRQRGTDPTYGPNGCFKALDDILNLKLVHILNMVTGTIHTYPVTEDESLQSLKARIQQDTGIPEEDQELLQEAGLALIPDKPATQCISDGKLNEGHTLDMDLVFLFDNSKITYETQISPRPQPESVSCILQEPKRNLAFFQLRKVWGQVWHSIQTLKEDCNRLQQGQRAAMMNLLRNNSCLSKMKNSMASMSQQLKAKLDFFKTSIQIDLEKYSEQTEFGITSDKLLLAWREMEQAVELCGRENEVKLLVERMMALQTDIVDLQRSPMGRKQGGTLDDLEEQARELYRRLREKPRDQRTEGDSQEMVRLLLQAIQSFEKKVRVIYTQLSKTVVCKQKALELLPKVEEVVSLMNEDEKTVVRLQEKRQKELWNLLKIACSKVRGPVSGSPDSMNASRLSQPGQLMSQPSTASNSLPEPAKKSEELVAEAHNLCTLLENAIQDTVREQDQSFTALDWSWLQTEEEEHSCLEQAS
The settings on record: at 1 µM.

The target in assay [9] is T4, Inhibitor of nuclear factor kappa-B kinase subunit beta (Homo sapiens). The settings on record: at 10 µM.
Assay [10] addresses Insulin receptor (Homo sapiens) (UniProt P06213). The settings on record: at 1 µM.

Chain of Insulin receptor (Homo sapiens) (P06213 28-758 limits assumed): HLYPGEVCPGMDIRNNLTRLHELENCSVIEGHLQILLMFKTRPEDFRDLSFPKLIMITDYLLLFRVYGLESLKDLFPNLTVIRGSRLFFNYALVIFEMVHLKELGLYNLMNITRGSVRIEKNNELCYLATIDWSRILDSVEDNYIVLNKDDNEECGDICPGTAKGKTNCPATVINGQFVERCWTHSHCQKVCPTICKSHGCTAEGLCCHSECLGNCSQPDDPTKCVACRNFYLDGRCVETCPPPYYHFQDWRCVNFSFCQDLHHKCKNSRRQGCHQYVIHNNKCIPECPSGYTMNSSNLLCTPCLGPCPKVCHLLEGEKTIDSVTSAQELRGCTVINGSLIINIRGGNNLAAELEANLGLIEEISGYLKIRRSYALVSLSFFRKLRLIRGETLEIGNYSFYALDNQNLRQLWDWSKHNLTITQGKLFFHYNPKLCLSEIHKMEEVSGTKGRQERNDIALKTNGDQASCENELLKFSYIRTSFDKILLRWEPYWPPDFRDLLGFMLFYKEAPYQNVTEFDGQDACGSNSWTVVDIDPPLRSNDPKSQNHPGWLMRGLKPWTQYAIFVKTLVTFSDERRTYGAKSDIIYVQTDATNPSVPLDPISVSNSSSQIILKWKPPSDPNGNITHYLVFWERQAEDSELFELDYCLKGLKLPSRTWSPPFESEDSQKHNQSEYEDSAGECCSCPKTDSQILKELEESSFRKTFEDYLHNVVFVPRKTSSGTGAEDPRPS
Chain of Insulin receptor (Homo sapiens) (P06213 763-1382 limits assumed): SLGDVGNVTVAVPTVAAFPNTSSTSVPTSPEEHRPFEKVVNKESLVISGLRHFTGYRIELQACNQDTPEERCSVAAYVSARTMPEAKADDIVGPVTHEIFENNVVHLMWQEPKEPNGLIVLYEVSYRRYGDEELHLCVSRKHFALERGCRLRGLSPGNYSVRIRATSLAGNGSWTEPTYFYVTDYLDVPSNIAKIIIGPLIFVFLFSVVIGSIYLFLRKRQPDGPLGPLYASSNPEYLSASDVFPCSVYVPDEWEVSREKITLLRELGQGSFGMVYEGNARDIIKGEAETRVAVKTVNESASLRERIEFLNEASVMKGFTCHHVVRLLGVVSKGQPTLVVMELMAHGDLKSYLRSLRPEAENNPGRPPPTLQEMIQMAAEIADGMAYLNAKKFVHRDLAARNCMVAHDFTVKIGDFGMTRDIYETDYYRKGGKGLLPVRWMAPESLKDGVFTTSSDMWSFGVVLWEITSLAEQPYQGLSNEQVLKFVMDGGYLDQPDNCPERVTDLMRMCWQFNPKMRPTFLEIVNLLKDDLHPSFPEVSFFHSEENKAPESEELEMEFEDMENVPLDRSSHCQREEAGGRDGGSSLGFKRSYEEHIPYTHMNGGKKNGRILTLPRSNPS

On to `O=[N+]([O-])c1ccc(-c2nc(-c3ccc(F)cc3)c(-c3ccncc3)[nH]2)cc1`, for which the residual activity stood at 76% in assay [1]; 61% in [2]; 59% in [3]; 97% in [4]; 105% in assay [5]; 119% in assay [6]. Also, the residual activity is 99% in assay [7], 129% in assay [8], 111% in [9] and 107% in assay [10].

As usually defined, the residual activity is the signal under treatment as a percentage of the control signal.
